According to PubChem BioAssay (NCI):
Where “and” joins values, the source holds several entries; their conditions need not be identical. Equal entries are not always repeated. This is part of a sample that, as a whole, favours compounds with a hit. Of some 83,000 tested, about 20% had one in any assay.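 Method: cells in 96-well plates; compound added at one concentration; 48 h incubation; percent growth measured; values under 10 scored active.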 Values without a mark were called inactive. Calls of active or inactive are those of the source.

Tested on: MDA-MB-468 breast
Assay: NCI-60 one-dose screen, 48 h (100 = growth as untreated, 0 = no growth, -100 = all killed)
Settings: 10 µM unless noted

Question: Nc1nc(Cl)nc2c1ncn2C1OC(CO)C(O)C1O (stereo not given) was tested. Which growth did it give?
Answer: 124% and 94.5%

Question: With COc1c(-c2c3sc(=O)[nH]c3nc3c2c(=O)[nH]n3C(C)C)cc2c(c1OC)OCO2 as the compound, how does the growth read?
Answer: 102%

Question: How did the growth turn out when CN(C)c1ccc(C(=NO)c2ccc(N(C)C)cc2)cc1 was run?
Answer: -0.198% (active)

Question: How did the growth turn out when Cc1cccc(Oc2ccc(Nc3ncnc4ccc(NC(=O)CN(C)C)cc34)cc2Cl)c1 was run?
Answer: -45.2% (active)

Question: How did the growth turn out when O=C(COc1ccc(/C=C2\Cc3ccc(Cl)cc3C2=O)cc1)Nc1nc2ccccc2s1 was run?
Answer: 109%

Question: O=C1OC[C@H]2[C@H](c3ccc(O)c(O)c3)c3cc(O)c(O)cc3C[C@H]12 was tested. Which growth did it give?
Answer: 93.3%

Question: O=c1c2cc(C(F)(F)F)ccc2sc2c(NCCCNCCO)nc3ccccc3c12 was tested. Which growth did it give?
Answer: -74.3% (active)

Question: How did the growth turn out when c1ccc(-c2cn3c(-c4c[nH]c5ccccc45)csc3n2)cc1 was run?
Answer: 3.41% (active)

Question: How did the growth turn out when O=C(/C=C\c1ccc(O)cc1)c1ccccc1 was run?
Answer: 97.4%

Question: O=C(COc1ccc(C2SCC(=O)N2c2ccc(F)cc2)cc1)c1ccccc1 (stereo not given) was tested. Which growth did it give?
Answer: 89.1%

Question: How did the growth turn out when CCCCCCCCCCCCCC was run?
Answer: 110%

Question: Which growth does the source give for NCCOc1ncccc1/C=C1\c2ccccc2-c2ccc(F)cc21 here?
Answer: -24.1% (active)

Question: For N#C/C(C(=O)c1ccccc1)=C1/C(=O)Nc2ccc(F)cc21, which growth is on record?
Answer: 106%

Question: Which growth does the source give for O=C(Oc1cccc(OC(=O)c2ccccc2)c1)c1ccccc1 here?
Answer: 110% and 101%

Question: How did the growth turn out when CCN1C(=S)N(CC)C2C1N=C(SC)N2/N=C/C=C/c1ccccc1[N+](=O)[O-] (stereo not given) was run?
Answer: 99.8%

Question: For Cc1ccc(NC(=O)/C=N/O)cc1C, which growth is on record?
Answer: 62.4%

Question: CN1CCN(c2ccc3nc(-c4c(N)c5c(F)cccc5[nH]c4=O)[nH]c3c2)CC1 was tested. Which growth did it give?
Answer: 108% and 102%

Question: With Cc1ccc(/C=C(\C#N)n2nnc3cc(Cl)c(Cl)cc32)cc1 as the compound, how does the growth read?
Answer: 22.3%

Question: For NC(N)=NC(N)=NCCCc1ccco1, which growth is on record?
Answer: 107%

Question: O=c1oc2ccc(Cl)cc2c(=O)n1-c1ccc(F)cc1F was tested. Which growth did it give?
Answer: -4.5% (active)

Question: How did the growth turn out when COc1ccc(COC=O)cc1 was run?
Answer: 114%

Question: CC(C)C[C@@H](C(=O)N[C@H](C(=O)OC1CCCC1)c1ccccc1)[C@H](O)C(=O)NO was tested. Which growth did it give?
Answer: 16.9%

Question: Which growth does the source give for N#Cc1cccc(CN2CCc3ncn(Cc4ccc(Cl)cc4)c(=O)c3C2)c1 here?
Answer: -21.8% (active)

Question: How did the growth turn out when Cc1[nH]c(C(=O)Nc2ccc(C(=O)N3CCNCC3)cc2OC(C)C)c(Cl)c1Cl was run?
Answer: 64.8%

Question: With CN(C)c1ccc(C(=C2C=CC(=[N+](C)C)C=C2)c2ccccc2Cl)cc1 as the compound, how does the growth read?
Answer: -57.8% (active) and -84.2% (active)

Question: With N#CC[C@H](C1CCCC1)n1cc(-c2ncnc3[nH]ccc23)cn1 as the compound, how does the growth read?
Answer: 71.3%

Question: How did the growth turn out when CN(C)c1ccc(/C=C/c2ccnc3ccccc23)cc1N was run?
Answer: 5.88% (active)

Question: How did the growth turn out when Nc1c(C(=O)O)cc(Cl)cc1[N+](=O)[O-] was run?
Answer: 96.2%

Question: Which growth does the source give for CCN(CC)CCC(=O)c1cccc2ccccc12 here?
Answer: 84.5%

Question: For Nc1c(C(=O)c2ccc(Br)cc2)oc2nc(-c3cnccn3)cc(-c3cccs3)c12, which growth is on record?
Answer: 99.4%

Question: Which growth does the source give for C[C@H]1[C@H](OC(=O)CCC(=O)O)O[C@@H]2O[C@]3(C)CC[C@H]4[C@H](C)CC[C@@H]1[C@@]24OO3 here?
Answer: 29.1%

Question: With Clc1ccc(C(/C=C/c2sc(Cl)nc2Cl)=N/Nc2cc(Cl)cc(Cl)c2)cc1 as the compound, how does the growth read?
Answer: 107%

Question: Which growth does the source give for O=C(CN1CCN(c2cc(=O)[nH]c3ccc(F)cc23)CC1)N(c1ccccc1)c1ccccc1 here?
Answer: 98.6%

Question: Which growth does the source give for O=C(Nc1ccc(C2=NCCCN2)cc1)c1ccc(C(=O)Nc2ccc(C3=NCCCN3)cc2)nc1 here?
Answer: 102%

Question: For COc1ncc(-c2ccc3nccc(C#CCN4CCN(S(C)(=O)=O)CC4)c3c2)cc1NS(=O)(=O)c1ccc(F)cc1F, which growth is on record?
Answer: -67% (active)

Question: Which growth does the source give for N#Cc1ncc(-c2ccc(C(F)(F)F)cc2)c(NC2CCCCCC2)n1 here?
Answer: -8.28% (active)

Question: With O=S(=O)(O)c1ccc(F)cc1 as the compound, how does the growth read?
Answer: 122%

Question: CCC(C)NCC(=O)O (stereo not given) was tested. Which growth did it give?
Answer: 100%

Question: With CC1=CNNc2c3ncnc-3ncn21 as the compound, how does the growth read?
Answer: 95.1%

Question: How did the growth turn out when O=C(/C(=C/c1ccc([N+](=O)[O-])cc1)SCc1ccccc1)c1ccc(Cl)cc1 was run?
Answer: 70.4%
